# Hits are enriched below; roughly 4.6% of the tested compounds scored in any of these assays.
# Epigenetic reg – epigenetic control regulation, reporter derepression. 0.2% of 280,000 active. murine LDR cells, GFP reporter derepression, 30 h. Potency, µM (doses to about 53.9 µM), for the others: top-dose GFP activation, actives largely listed as activators; active = well fitted activation curve with a large enough effect; also: potency is read from the fitted curve at half-maximal effect; % of control where 0% means no effect; nearly all actives have a fitted effect of over 60% in size
#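 In this reporter-derepression format, murine cells bearing a silenced integrated CMV-GFP locus incubate with test compound (30 h, 37 C), then are washed and imaged; fluorescent objects of 20–120 um count as induced cells.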
# D1 ag – activates the human D1 dopamine receptor | P21728 | HEK293 T-REx D1 cells, calcium flux, agonist mode | activation, % at 2 µM | 1% of 360,000 active | AID 504660; also: 0% is about no effect
# Target sequence (P21728 whole entry, looked up): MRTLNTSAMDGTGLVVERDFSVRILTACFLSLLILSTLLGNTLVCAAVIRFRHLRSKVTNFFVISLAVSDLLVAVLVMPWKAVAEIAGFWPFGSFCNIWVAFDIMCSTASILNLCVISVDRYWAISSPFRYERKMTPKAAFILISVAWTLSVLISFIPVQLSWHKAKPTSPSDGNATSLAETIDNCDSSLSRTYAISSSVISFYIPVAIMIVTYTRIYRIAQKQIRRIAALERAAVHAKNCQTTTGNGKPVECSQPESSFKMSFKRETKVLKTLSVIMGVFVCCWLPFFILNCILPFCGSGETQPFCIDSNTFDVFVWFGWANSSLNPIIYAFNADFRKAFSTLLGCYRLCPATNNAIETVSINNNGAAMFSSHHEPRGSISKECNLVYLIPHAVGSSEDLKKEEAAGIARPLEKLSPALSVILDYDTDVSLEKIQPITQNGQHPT
#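 Inducible HEK293 T-REx D1 cells, force-coupled to calcium signalling, were plated at 4000 cells/well with tetracycline and held overnight at 30 C. After no-wash calcium dye loading, compound-evoked calcium rise over 180 s flagged agonists.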
# TRHR ag – activates the human TRH receptor; P34981; TRHR cells, calcium flux fluo-8, FDSS agonist mode; activation, % at 2 µM; 0.18% of 360,000 active; AID 493084; also: 0% is about no effect
#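 Steps: seed TRHR cells overnight; add fluo-8 no-wash Ca dye, RT 30 min–1.5 h; record 10 s baseline; pin-transfer compounds; monitor fluorescence 1 cycle/s for the agonist window. Calcium increases flag candidate agonists.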
# D1 potentiator – enhances dopamine response at the human D1 receptor | P21728 | potentiation, % at 10 µM | 0.036% of 360,000 active | HEK293 TREx D1 cells, calcium flux, dopamine EC20 potentiation; in the data active = potentiation above about 30%; also: 0% is about no effect
# D1 antag – blocks dopamine activation of the human D1 receptor; P21728; HEK293 TREx D1 cells, calcium flux, dopamine EC80; hits give low values; activity change, negative = inhibition, % at 10 µM; 3.2% of 360,000 active; AID 504652; in the data active = activity change below about -30%; also: % is scaled to controls: 0 for no effect and ±100 for the full control effect
#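 Calcium flux readout: force-coupled, inducible Hek293 Trex D1 line, cells induced overnight at 30 C with tetracycline, dye-loaded 30–90 min at RT. Antagonism scored against EC80 dopamine challenge given 180 s after compound.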
# TRHR enhancer – TRH receptor (human) allosteric enhancement | P34981 | TRHR cells, fluo-8 calcium fluorescence, EC20 TRH enhancement | enhancement, % at 2 µM | 0.66% of 360,000 active | AID 493056; in the data active = enhancement above about 30%; also: 0% is about no effect
#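 Enhancer read-out: after compound pinning and an initial kinetic agonist-mode read, an EC20 of TRH (10 nM final) was injected and fluo-8 calcium signal (Ex 480/Em 530) followed at 1 s/cycle for 100 cycles in TRHR-expressing cells.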
# An asterisk follows results filed as active; . = no result shown; ! = not confirmed by another sample. Rule as the data show it, unless noted: active = activation above about 30%; inactive = the rest.
SMILES,Epigenetic reg,D1 ag,TRHR ag,D1 potentiator,D1 antag,TRHR enhancer
COc1ccccc1N1CCN(C(=O)Cn2ncc3c2-c2cc(C)ccc2OC3)CC1,0.8%,4.2,0.2,-4.0,16.4,3.5
COc1cc(OC)c(NC(=O)Nc2cccc(OCc3cc(=O)n4ccccc4n3)c2)cc1Cl,6.4%,2.3,0.1,-5.8,-40.0*,1.4
Cn1c(=O)n(C)c2cc(NC(=O)COc3ccc(F)cc3F)ccc21,.,1.4,-0.1,-6.0,-14.3,1.3
Cc1oc(-c2cccc(Cl)c2)nc1CN1CCC(C(=O)NCCCN2CCN(c3cccc(Cl)c3)CC2)CC1,-1.1%,66.5*,0.7,-0.9,-39.2*,1.1
O=S(=O)(NCc1ccc(Cl)cc1)c1cccc2cccnc12,1.1%,1.3,0.0,-2.4,0.7,-1.5
C=CCC(C)(O)C#Cc1ccccc1 (centres undefined),-1.1%,.,.,.,.,.
CCc1ccccc1NS(=O)(=O)c1ccc2[nH]cc(C(=O)N(CC(C)C)CC(C)C)c(=O)c2c1,-1.1%,0.5,0.4,-0.3,-53.9*,6.1
O=C(Nc1ccc(F)cc1)C1CCN(c2nc3ccccc3n3cccc23)CC1,0.0%,3.2,0.3,1.5,17.3,2.0
COc1cc(NC(=O)C2Cc3ccccc3N2C(=O)c2ccccc2)cc(OC)c1 (centres undefined),5.6%,0.7,0.0,0.8,-0.6,3.6
Clc1ccc(OCCCNCc2ccccc2)c2ccccc12,.,31.1*,1.4,15.9,-2.2,2.0
CCOC(=O)Cc1nnc(NC(=O)C(CC)Sc2nc(C)cc(C)n2)s1 (centres undefined),-3.1%,3.5,0.3,.,-35.5*,-1.8
CCOc1ccccc1N1CCN(Cc2cccc(OC)c2O)CC1,-1.1%,-2.1,-0.1,-10.4,-32.4*,-1.3
CCCOc1ccccc1N1C(=O)CC(N(O)c2ccccc2)C1=O (centres undefined),-1.1%,2.1,0.1,1.6,12.6,38.5*
CCN1CCN(c2ncnc3c2cnn3-c2cc(Cl)ccc2C)CC1,1.8%,1.0,0.1,0.7,-16.5,-1.8
CCN1c2ccccc2-c2nc(SCC(=O)Nc3cccc(C)c3C)ncc2S1(=O)=O,0.2%,1.6,-0.4,2.9,9.8,-5.0
COc1ccc(S(=O)Cc2ccc(C(=O)NCc3cccc(OC)c3)o2)cc1 (centres undefined),.,1.5,-0.2,-1.9,-34.7*,-2.7
Cc1cccc(Cc2cnc(NC(=O)c3ccc4c(c3)CC(c3ccccc3)OC4=O)s2)c1 (centres undefined),0.0%,0.7,0.1,-0.4,-0.3,8.3
Cc1cc(NS(=O)(=O)c2ccc(NC(=O)COc3c(C)cc(Br)cc3C)cc2)no1,1.9%,88.2*!,-0.8,-6.1,5.5,2.5
CCOc1ccccc1CNC(=O)CCn1cccn1,2.3%,0.7,0.5,-4.7,3.6,-2.7
COc1ccccc1C(=O)Nc1c(C(=O)N(CCN(C)C)Cc2ccco2)oc2ccccc12,0.0%,46.3*!,1.8,-13.9,-38.1*!,0.1
Cc1ccc(C(C)n2cc(C(=O)NCc3ccccn3)nn2)cc1 (centres undefined),-0.1%,32.5*,3.5,-6.5,14.7,0.2
COc1cccc2cc(C(=O)N(Cc3cccs3)CC3CCCO3)c(=O)oc12 (centres undefined),0.1%,1.2,0.1,-4.0,-37.9*,2.8
O=C(CNC(=O)c1cccc(Cl)c1)OC(C(=O)Nc1cc(C(F)(F)F)ccc1Cl)c1ccccc1 (centres undefined),.,12.3,-0.2,-1.0,-1.7,11.2
COc1ccc(OC)c(CN(CCN2CCOCC2)C(=O)Nc2ccccc2)c1,1.0%,1.2,0.1,2.5,7.1,-0.5
Cn1nccc1NC(=O)Nc1cccc(Cl)c1Cl,-2.6%,4.5,-0.2,-15.3,-32.6*,10.5
SMILES,Epigenetic reg,D1 ag,TRHR ag,D1 potentiator,D1 antag,TRHR enhancer
O=c1c2cc(NC(=S)NC3CC3)ccc2nc2n1CCCCC2,0.2%,4.1,0.4,-3.5,-38.0*,-5.4
COc1cc(/C=C2\SC(=S)N(NC(=O)c3ccncc3)C2=O)ccc1O,-1.0%,21.6,13.1,-4.7,27.5,-1.9
CCCNC(=O)NCCC12CC3CC(CC(C3)C1)C2,-0.1%,8.8,-0.7,-5.7,23.0,4.4
CCC(=O)Nc1cc(-c2nc3ccccc3s2)c(Cl)cc1Cl,0.0%,-0.5,1.7,-2.8,3.9,-4.2
COc1cc(NC(=O)c2cc3nc(-c4ccc(C)cc4)cc(C(F)(F)F)n3n2)cc(OC)c1OC,-1.6%,-3.0,-0.5,-0.6,4.0,9.3
O=C(CN1C(=O)/C(=C\c2ccccc2Cl)Sc2ccccc21)NCCCN1CCOCC1,.,17.0,1.7,-9.0,-1.3,-3.9
Nc1c(C(=O)Nc2ccccc2Br)sc2nc(-c3cccs3)ccc12,7.7%,7.9,2.1,-0.8,-9.2,-3.8
Cc1cc(C)cc(NC(=O)COC(=O)c2ccc(CN3CCCC3=O)cc2)c1,.,2.3,-0.1,6.9,-5.0,-6.4
Cc1cccn2c(=O)nc(SCC(=O)c3ccccc3)nc12,.,-1.8,-0.1,-5.3,-57.0*,2.0
COc1ccccc1NC(=O)Cn1c2ccccc2c2nc3n(c(=O)c21)CCS3,2.5%,1.7,0.0,-4.4,-44.3*,7.1
CCCCn1c(=N)n(CC(=O)c2ccc(Br)s2)c2ccccc21,15.8%,44.2*,1.9,-3.0,20.2,2.9
Cc1ccc(C)c(S(=O)(=O)Nc2ccc(C(=O)NCCCN3CCOCC3)cc2)c1,.,1.5,0.0,4.5,10.9,1.0
N#C/C(=C\c1ccc(Br)cc1)c1nc(-c2cc3cc(Br)ccc3oc2=O)cs1,-1.6%,-2.1,-0.4,0.3,-12.4,-4.0
Cc1cc(C)nc(OC(=O)c2c(Cl)cc(Cl)cc2Cl)n1,1.3%,2.6,-0.6,-2.5,-11.3,30.2*
c1ccc(Nc2nc(N3CCOCC3)nc(N3CCOCC3)n2)cc1,-2.0%,1.1,0.3,2.2,-8.1,39.4*
Cc1ncc(CN2CCC(C(=O)Nc3ccc(-n4cccn4)cc3)CC2)s1,.,4.1,0.2,13.3,2.3,30.3*
CN1CCN(CCCNC(=O)c2ccc(/C=C3\Sc4ccccc4N(Cc4ccccc4F)C3=O)cc2)CC1,9.6%,19.4,0.0,-9.2,-30.4*,-0.2
O=C1CCc2ccc(OCCCCN3CCN(c4cccc(Cl)c4Cl)CC3)cc2N1,9.9%,.,-0.3,.,-43.9*,-2.3
COc1ccc(NC(=O)c2c(NCc3ccc(N(C)C)cc3)sc3c2CCC3)cc1,-1.1%,0.6,0.1,-2.2,2.3,-5.8
Cc1ccc(CSCC(=O)N(C)CC(=O)Nc2ccccc2Cl)cc1,.,1.1,-0.2,-4.7,-33.0*,-2.2
COc1ccc(CNc2nc(SCc3ccc(Cl)cc3)nc3ccccc23)cc1,-1.3%,5.2,0.6,-0.1,15.3,1.7
O=C(Nc1ccc(CCC(=O)N2CCCC2)cc1)c1ncn[nH]1,1.0%,2.9,0.0,6.5,12.0,-5.1

# Assay outcomes: PubChem BioAssay, National Center for Advancing Translational Sciences (NCATS)
